The text below walks through data of PubChem BioAssay (Tox21).

Each structure is given as a SMILES string. “And” between values parts separate entries of the source, which are not always exact repeats. Equal entries are not always repeated. Results filed as inconclusive are left out. Where a structure was tested more than once in an assay, its records may differ in their call. The source made the active and inactive calls. Unless noted, calls come from the whole dose curve.

Assay [1] is described as follows: Nuclear factor erythroid 2-related factor 2/antioxidant responsive element (Nrf2/ARE) small molecule agonists: qHTS cell viability counter screen in human keratinocytes (AID 1919968; active = well fitted curve in the direction sought with a large enough effect in the repeat runs; an effect the other way counts as inactive or inconclusive; note: nearly all actives have a fitted effect of over 55% in size). In a few lines: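 Cytotoxicity was multiplexed with the Nrf2/ARE luciferase assay in the same wells. Stably transfected HaCaT keratinocytes were treated with test compounds for 23 h at 37 C. Cell viability was then measured by CellTiter-Fluor fluorescence.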

The nature of assay [2]: Nuclear factor erythroid 2-related factor 2/antioxidant responsive element (Nrf2/ARE) small molecule agonists: luciferase reporter gene qHTS assay in human keratinocytes (AID 1919969). Note: nearly all actives have a fitted effect of over 35% in size. Note: potency is the fitted concentration of half-maximal effect.
Assay [3] addresses Gonadotropin-releasing hormone receptor (Homo sapiens) (UniProt P30968). Put plainly: Human gonadotropin-releasing hormone receptor (GnRHR) small molecule agonists, calcium flux assay in GnRHR-HEK293 cells (AID 1920063). Note: nearly all actives have a fitted effect of over 35% in size. The method, boiled down:
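Agonist activity was measured as intracellular calcium flux in HEK293 cells engineered to stably express human GnRHR. After dye loading for 1 hour at 37 C, compounds in DMSO were added and fluorescence was followed for 3 minutes.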

The target in assay [4] is KiSS-1 receptor (Homo sapiens) (UniProt Q969F8). Kind of assay: Human kisspeptin (KISS1R) small molecule agonists, calcium flux assay in KISS1R-HEK293 cells (AID 1920064; active = well fitted curve in the direction sought with a large enough effect in the repeat runs; an effect the other way counts as inactive or inconclusive). In a few lines: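 Agonist activity is monitored as intracellular calcium rise in engineered HEK293 cells carrying human KISS1R. Cells are dye-loaded for 1 h at 37 C before compound addition, and fluorescence is recorded for 3 min.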

A short description of assay [5]: G protein-coupled receptor (GPCR) small molecule agonists, calcium flux assay: HEK293 wild type cell line counter screen (AID 1920065). In a few lines: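 Seed cells, incubate 18 h (37 C, 5% CO2); add calcium dye, 1 h at 37 C; pin-transfer compounds, ATP control or DMSO; read fluorescence 480/540 nm each second for 3 min.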
Assay [6] in a line: p53 small molecule agonists, cell-based qHTS assay with human liver microsomes (AID 1963577). Note: potency is the fitted concentration of half-maximal effect. The method, boiled down: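 Fluorescence of the beta-lactamase reporter in p53RE-bla cells, detected with LiveBLAzer substrate (2 h, room temperature, dark), served as the read-out after 16 h compound exposure at 37 C with human liver microsomes and NADPH, each 0.5 mg/mL final.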
A short description of assay [7]: p53 small molecule agonists, cell-based qHTS assay with rat liver microsomes (AID 1963578). Note: potency is the fitted concentration of half-maximal effect. In a few lines: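 Cells carrying a p53 response element–beta-lactamase reporter were plated and rested 5 h, then dosed with compound in DMSO plus rat liver microsomes and NADPH, each at 0.5 mg/mL final. After 16 h at 37 C, LiveBLAzer substrate was added for 2 h.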
A short description of assay [8]: p53 small molecule agonists, cell-based qHTS assay with human liver microsomes: qHTS cell viability counter screen (AID 1963579). Note: nearly all actives have a fitted effect of over 45% in size. The method, boiled down: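 Cytotoxicity counter screen: p53RE-bla, 4,000 cells/well; 5 h settle, 37 C/5% CO2; cpd + HLM 0.5 mg/mL + NADPH 0.5 mg/mL (final); 16 h, 37 C; CellTiter-Glo, 30 min RT, luminescence.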
Assay [9] can be described thus: p53 small molecule agonists, cell-based qHTS assay: qHTS cell viability counter screen (AID 1963581). Note: nearly all actives have a fitted effect of over 45% in size. The method, boiled down:
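Viability was counter-screened in parallel with the p53 agonist reporter by measuring intracellular ATP luminescence in the same HCT-116 p53RE-bla wells after 16 h compound treatment at 37 C.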

Assay [10] deals with 5-hydroxytryptamine receptor 2A (Homo sapiens) (UniProt P28223). Kind of assay: 5-hydroxytryptamine receptor 2A (HTR2A) small molecule antagonists, cell-based qHTS assay (AID 1963586). Note: nearly all actives have a fitted effect of over 45% in size. The method, boiled down: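 CHO cells stably expressing human HTR2A were plated for 18 h at 37 C, then loaded with calcium dye for 1 h. Compounds were preincubated 5 min at room temperature before DOI (4 nM solution) was added. Kinetic fluorescence was read for 3 min.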

Assay [11] shares this target. Kind of assay: 5-hydroxytryptamine receptor 2A (HTR2A) small molecule agonists, cell-based qHTS assay (AID 1963587). Note: nearly all actives have a fitted effect of over 30% in size. The method, boiled down:
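HTR2A-CHO cells, plated 18 h at 37 C/5% CO2, dye-loaded 1 h at 37 C; compounds in DMSO added by pin tool (agonist mode). Intracellular calcium flux read as kinetic fluorescence on FDSS over 2 min at 1 s intervals.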

Assay [12] addresses Muscarinic acetylcholine receptor M1 (Homo sapiens) (UniProt P11229). Put plainly: Cholinergic receptor muscarinic 1 (CHRM1) small molecule agonists, cell-based qHTS assay (AID 1963589). Note: nearly all actives have a fitted effect of over 35% in size. In a few lines: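 Cells were plated and incubated 18 h at 37 C/5% CO2, loaded with calcium dye for 1 h at 37 C, then treated with compounds in DMSO. Fluorescence was recorded kinetically at 1 sec intervals.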

Assay [13] can be described thus: cAMP Responsive Elements (CRE) small molecule agonists, cell-based qHTS assay (AID 1963590). The method, boiled down: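 Cells carrying a CRE-driven beta-lactamase reporter (HEK 293T) are seeded, incubated overnight (18 h), and treated with test compounds for 3 h at 37 C; reporter activity is then detected with a FRET substrate after 2 h at room temperature.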
Assay [14] is described as follows: cAMP Responsive Elements (CRE) small molecule antagonists, cell-based qHTS assay (AID 1963591; active = well fitted inhibition curve with a large enough effect in the signal ratio in the repeat runs, not every such curve was filed as active; the % refers to the signal ratio). In a few lines: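 Cells (CRE-bla HEK 293T, DMEM with 10% dialyzed FBS and 25 mM HEPES) are seeded and incubated 18 h. Compounds are added with NKH477 agonist at 0.25 uM final for 3 h, then FRET substrate for 2 h.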
The target of assay [15] is Beta-2 adrenergic receptor (Homo sapiens) (UniProt P07550). Put plainly: Adrenergic beta2 receptor (ADRB2) small molecule antagonists, cell-based qHTS assay (AID 1963592). Note: series mostly up to about 92 µM; nearly all actives have a fitted effect of over 50% in size. In a few lines:
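Assay format: CHO-ADRB2 cells, 18-20hr seeding at 37C/5% CO2, then compound plus 1nM isoproterenol agonist mix for 0.5hr RT. Homogeneous time-resolved fluorescence cAMP detection after 1hr, expressed as 665/615 nm ratio.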

The target is the same in assay [16]. Kind of assay: Adrenergic beta2 receptor (ADRB2) small molecule agonists, cell-based qHTS assay (AID 1963593).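 Note: CHO cells stably overexpressing human ADRB2.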 In a few lines:
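CHO cells stably over-expressing ADRB2 were plated overnight at 37C, then dosed with compounds plus a stimulation mix containing 100uM IBMX and 25uM Ro-20-1724 for 0.5hr at room temperature. cAMP was measured by HTRF competition, 1hr.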

Assay [17] deals with D(2) dopamine receptor (Homo sapiens) (UniProt P14416). Put plainly: Dopamine D2 receptor (DRD2) small molecule agonists, cell-based qHTS assay (AID 1963594). Note: nearly all actives have a fitted effect of over 35% in size. The method, boiled down:
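HEK293 cells stably expressing DRD2 were cultured 24 h at 37 C, then given Ro20-1724 (0.1 mM final) and compounds for 10 min at room temperature. NKH477 (200nM) was then added for 30 min. cAMP was read by HTRF.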

Assay [18] can be described thus: p53 small molecule agonists, cell-based qHTS assay (AID 1963582; active = well fitted activation curve with a large enough effect in the signal ratio in the repeat runs, not every such curve was filed as active; the % refers to the signal ratio). In a few lines: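 Cells carrying a p53-responsive bla reporter are treated with test compounds for 16 h at 37 C; beta-lactamase activity is then detected with LiveBLAzer B/G FRET substrate after 2 h at room temperature.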
Assay [19] concerns the target Muscarinic acetylcholine receptor M1 (Homo sapiens) (UniProt P11229). Put plainly: Cholinergic receptor muscarinic 1 (CHRM1) small molecule antagonists, cell-based qHTS assay (AID 1963588). Note: nearly all actives have a fitted effect of over 40% in size. Note: potency is the fitted concentration of half-maximal effect. In a few lines:
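Compounds were tested at 15 concentrations in three independent runs. Dye-loaded CHRM1-CHO cells were exposed 5 min at room temperature before stimulation by acetylcholine added at 50nM. Intracellular calcium was read kinetically on FDSS for 3 min.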

Assay [20] concerns the target D(2) dopamine receptor (Homo sapiens) (UniProt P14416). Kind of assay: Dopamine D2 receptor (DRD2) small molecule antagonists, cell-based qHTS assay (AID 1963595; active = well fitted inhibition curve with a large enough effect in the signal ratio in the repeat runs, with a control signal flat; the % refers to the signal ratio). In a few lines: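 DRD2-HEK293; 0.1 mM Ro20-1724; cpd 10 min RT; NKH477 200 nM + quinpirole 12 nM, 30 min RT; HTRF cAMP (cAMP-d2/anti-cAMP cryptate), 665/620 nm ratio after 1 h.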

Sequence of Muscarinic acetylcholine receptor M1 (Homo sapiens) (P11229 whole entry, looked up): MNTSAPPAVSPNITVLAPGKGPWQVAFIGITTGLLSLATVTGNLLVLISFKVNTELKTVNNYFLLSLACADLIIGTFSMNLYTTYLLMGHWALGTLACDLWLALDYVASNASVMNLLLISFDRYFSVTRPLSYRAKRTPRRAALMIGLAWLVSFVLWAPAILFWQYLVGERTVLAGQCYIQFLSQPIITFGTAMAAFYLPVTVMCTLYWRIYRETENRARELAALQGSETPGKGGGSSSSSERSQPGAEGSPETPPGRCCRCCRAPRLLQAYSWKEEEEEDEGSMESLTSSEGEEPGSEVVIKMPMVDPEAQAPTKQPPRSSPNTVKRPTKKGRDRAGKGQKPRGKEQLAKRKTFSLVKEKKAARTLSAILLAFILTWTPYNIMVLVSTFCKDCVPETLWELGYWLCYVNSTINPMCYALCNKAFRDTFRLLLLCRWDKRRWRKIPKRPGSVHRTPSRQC
Sequence of Gonadotropin-releasing hormone receptor (Homo sapiens) (P30968 whole entry, looked up): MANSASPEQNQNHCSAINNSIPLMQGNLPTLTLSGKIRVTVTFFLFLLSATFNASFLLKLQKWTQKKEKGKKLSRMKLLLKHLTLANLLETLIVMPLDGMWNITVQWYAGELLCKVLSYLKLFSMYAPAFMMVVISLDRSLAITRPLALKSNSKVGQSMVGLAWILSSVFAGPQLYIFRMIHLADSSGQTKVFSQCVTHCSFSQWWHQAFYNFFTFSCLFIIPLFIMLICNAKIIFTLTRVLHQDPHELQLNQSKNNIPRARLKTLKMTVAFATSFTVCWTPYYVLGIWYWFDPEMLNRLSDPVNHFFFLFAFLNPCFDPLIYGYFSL
Sequence of 5-hydroxytryptamine receptor 2A (Homo sapiens) (P28223 whole entry, looked up): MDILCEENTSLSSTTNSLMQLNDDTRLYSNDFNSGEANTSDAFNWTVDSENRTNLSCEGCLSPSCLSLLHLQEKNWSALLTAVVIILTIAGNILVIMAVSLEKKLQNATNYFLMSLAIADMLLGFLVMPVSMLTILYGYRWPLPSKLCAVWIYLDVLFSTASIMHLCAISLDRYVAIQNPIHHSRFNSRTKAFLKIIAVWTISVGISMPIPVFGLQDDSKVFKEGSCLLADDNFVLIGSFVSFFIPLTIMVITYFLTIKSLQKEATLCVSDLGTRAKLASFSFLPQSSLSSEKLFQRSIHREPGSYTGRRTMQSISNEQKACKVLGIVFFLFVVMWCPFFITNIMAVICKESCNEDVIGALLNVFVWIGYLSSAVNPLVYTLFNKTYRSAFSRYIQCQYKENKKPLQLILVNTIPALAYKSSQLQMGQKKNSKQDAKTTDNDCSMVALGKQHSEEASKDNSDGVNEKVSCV
Sequence of D(2) dopamine receptor (Homo sapiens) (P14416 whole entry, looked up): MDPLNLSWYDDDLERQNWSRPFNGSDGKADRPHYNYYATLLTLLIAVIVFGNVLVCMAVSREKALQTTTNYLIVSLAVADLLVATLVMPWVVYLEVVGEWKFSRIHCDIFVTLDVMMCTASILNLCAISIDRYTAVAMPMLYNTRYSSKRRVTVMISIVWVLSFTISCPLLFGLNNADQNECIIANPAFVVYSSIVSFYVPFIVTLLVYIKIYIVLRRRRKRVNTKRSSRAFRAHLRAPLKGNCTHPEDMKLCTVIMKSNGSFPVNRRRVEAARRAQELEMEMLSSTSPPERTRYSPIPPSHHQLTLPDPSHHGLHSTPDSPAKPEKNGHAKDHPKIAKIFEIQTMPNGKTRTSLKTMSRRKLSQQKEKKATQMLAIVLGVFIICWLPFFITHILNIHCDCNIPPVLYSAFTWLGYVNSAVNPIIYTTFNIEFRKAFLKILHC
Sequence of KiSS-1 receptor (Homo sapiens) (Q969F8 whole entry, looked up): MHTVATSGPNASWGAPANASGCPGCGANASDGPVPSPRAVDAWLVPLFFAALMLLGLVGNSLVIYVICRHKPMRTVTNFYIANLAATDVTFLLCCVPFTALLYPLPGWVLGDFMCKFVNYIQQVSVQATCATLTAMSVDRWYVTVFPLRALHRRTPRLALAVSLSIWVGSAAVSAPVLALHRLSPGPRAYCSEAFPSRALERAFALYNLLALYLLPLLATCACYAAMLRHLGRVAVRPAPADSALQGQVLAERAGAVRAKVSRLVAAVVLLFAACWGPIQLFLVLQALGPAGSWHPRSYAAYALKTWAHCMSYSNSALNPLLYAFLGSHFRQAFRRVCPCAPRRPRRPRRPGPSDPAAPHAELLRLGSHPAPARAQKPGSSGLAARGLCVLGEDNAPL
Sequence of Beta-2 adrenergic receptor (Homo sapiens) (P07550 whole entry, looked up): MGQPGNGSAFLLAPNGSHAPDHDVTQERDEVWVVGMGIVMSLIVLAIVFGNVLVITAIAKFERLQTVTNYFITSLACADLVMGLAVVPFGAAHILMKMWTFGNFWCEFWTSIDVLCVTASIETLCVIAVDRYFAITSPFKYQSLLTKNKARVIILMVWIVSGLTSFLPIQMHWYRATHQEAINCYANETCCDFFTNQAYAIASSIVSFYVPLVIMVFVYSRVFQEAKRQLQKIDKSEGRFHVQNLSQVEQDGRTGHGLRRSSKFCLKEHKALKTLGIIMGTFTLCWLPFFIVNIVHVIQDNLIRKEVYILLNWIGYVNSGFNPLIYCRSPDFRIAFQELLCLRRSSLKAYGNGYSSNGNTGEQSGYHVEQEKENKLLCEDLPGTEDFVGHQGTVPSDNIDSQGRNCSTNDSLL

`Nc1cccc2c1CN(C1CCC(=O)NC1=O)C2=O` (configuration not stated): the Potency result in assay [1], in assay [2], in [3], in [4], in assay [5] and in assay [6] was “inactive” in each case. The Potency result in assay [7], in assay [8], in assay [9], in assay [10], in assay [11] and in assay [12] was “inactive” in each case. In addition, the Potency entry in [13], in assay [14], in assay [15], in [16] and in [17] was “inactive” in each case.

Turning to `O[C@@H]([C@H](O)[C@H](O)CBr)[C@H](O)CBr`, the Potency entry in [1], in assay [2], in assay [3], in assay [4], in assay [5] and in assay [6] was “inactive” each time. Besides, the Potency entry in assay [7], in [9], in assay [18], in assay [10], in assay [11] and in assay [19] was “inactive” throughout. Moreover, the Potency result in [12], in [13], in assay [14], in assay [15], in [16] and in assay [17] was “inactive” each time. In addition, in assay [20], the Potency result was “inactive”.

Take `O=C(O)/C=C/c1ccc(Cn2ccnc2)cc1`: the Potency result in assay [1], in assay [2], in [3], in assay [4], in [5] and in [6] was “inactive” each time. The Potency entry in assay [7], in [8], in [9], in assay [18], in assay [10] and in [11] was “inactive” in each case. In addition, the Potency entry in assay [12], in assay [13], in [14], in [15], in assay [16] and in assay [17] was “inactive” throughout. Also, in assay [20], the Potency entry was “inactive”.

As to `CCOC(=O)O[C@]1(C(=O)OCCl)CC[C@H]2[C@@H]3CCC4=CC(=O)C=C[C@]4(C)[C@H]3[C@@H](O)C[C@@]21C`, the Potency result in assay [1], in [2], in assay [3], in assay [4], in assay [5] and in assay [6] was “inactive” throughout. Besides, the Potency entry in assay [7], in [8], in assay [9], in [18], in assay [11] and in assay [19] was “inactive” throughout. Also, the Potency result in [12], in assay [13], in assay [14], in assay [15], in assay [16] and in assay [17] was “inactive” each time. For the same molecule, the Potency entry in assay [20] is “inactive”.

In the case of `O=C1OC(=O)c2ccccc21`, the Potency result in assay [1], in assay [2], in assay [3], in assay [4], in assay [5] and in assay [6] was “inactive” throughout. For the same molecule, the Potency result in assay [7], in assay [9], in [18], in assay [10], in [11] and in assay [19] was “inactive” throughout. Also, the Potency entry in assay [12], in assay [13], in assay [14], in assay [15], in assay [16] and in assay [17] was “inactive” each time. Also, the Potency result in assay [20] is “inactive”.

Turning to `CCCCCCCCC1CCC(=O)O1` (configuration not stated), the Potency entry in assay [1], in assay [2], in [3], in assay [4], in assay [5] and in assay [6] was “inactive” throughout. In addition, the Potency result in assay [7], in [9], in assay [18], in assay [10], in assay [11] and in [19] was “inactive” each time. The Potency result in [12], in [13], in assay [14], in assay [15], in assay [16] and in assay [17] was “inactive” throughout. Besides, the Potency entry in [20] was “inactive”.

For the molecule `Nc1c2ccccc2nc2ccccc12`, the Potency result in assay [1], in [3], in [4], in assay [5], in [8] and in [9] was “inactive” each time. Besides, the Potency entry in assay [10], in [11], in assay [15], in assay [17] and in assay [20] was “inactive” each time. Besides, the Potency in assay [2] was 6.03 µM (active) and 6.68 µM (active); in [6], 11.3 µM (active) and 19.9 µM (active); in assay [7], 40.3 µM (active); in assay [19], 14.7 µM (active) and inactive.
